These results are taken from ChEMBL document CHEMBL3988442, “University of Dundee, Small-Polar-MMV Screening Library” (2021).

Structures are written as SMILES. Among all 48,000 compounds or so, about 13,000 (27%) showed an effect of 50% or more. The list shows a part of the results.

For this assay, the system named is Wolbachia pipientis. Put plainly: Anti-Wolbachia Cell-Based Screen. To be noted: 5 µM. Also noted: scale not given: in the data most compounds retested in dose-response had high values. Type of assay: functional.
Take `CC(C)(C)c1cn(C2CCN(C(=O)c3cnccn3)CC2)nn1`: the “Percent Effect” value is reported as -4.102%.
Then `Cc1nn(CC(=O)NCc2cc3n(n2)CCCN(CC(C)C)C3)cc1Cl`, with -2.88%; and `Cc1cc(NC(=O)CN2CCc3nn(C)c(=O)cc3C2)on1`, with -13.84%.
For the compound `CS(=O)(=O)c1ccc(-c2ccccc2C(=O)O)cc1`, the “Percent Effect” value came to 122%.
Take `CCc1c(C)[nH]c(C(C)(N)CC)nc1=O.Cl` (configuration not stated): the “Percent Effect” value is given as 22.39%.
Take `COC(=O)c1cccn1C1CCN(C(=O)c2cc(F)ccc2C)CC1`: the “Percent Effect” value is 95.76%.
Turning to `O=C(c1cc(C2CC2)nc2onc(-c3ccccc3)c12)N1CC(O)C1`, the “Percent Effect” value is on record as 1.744%.
As for `Cc1cc(NC(=O)NCCc2cccs2)n(C)n1`, the “Percent Effect” value was -8.078%.
As to `COc1ccc(CCCC(=O)N2CCCC(n3cccn3)C2)cc1` (configuration not stated), the “Percent Effect” value came out at 8.149%.
As for `COCCNC(=O)c1nc2c(s1)CCCN2c1ccc(C)nn1`, the figure is 1.037%; as for `O=C(NCCNc1ccc(C(F)(F)F)cn1)c1ccc(Br)cc1`, 145.4%.
For the compound `COc1ccc(CN2CCO[C@@H]3C[C@@H](C(=O)NC(C)C)C[C@H]32)cc1.O=C(O)C(F)(F)F`, the “Percent Effect” value is recorded as -0.6614%.
As for `Cc1ccc(C(=O)N2CC(c3cccnc3)C2)cc1N1CCNC1=O`, the figure is -5.741%; as for `Cc1cccc(CN2CCC3(CCCN(C(=O)NC4CC4)C3)C2=O)n1.O=C(O)C(F)(F)F` (configuration not stated), 34.29%; as for `Cc1nc(C)n(CC2CCCN(Cc3noc(C)n3)C2)n1` (configuration not stated), 96.94%.
As for `c1cncc(COCC2CN(Cc3ccsc3)Cc3ccnn3C2)c1` (configuration not stated), the “Percent Effect” value was -8.281%.
As to `CC(C)c1ncncc1C(=O)N1CCN(Cc2ccccn2)CC1`, the “Percent Effect” value stood at 108.4%.
Take `O=C(Cc1ccsc1)N1C[C@@H]2OCCN(c3cnccn3)[C@@H]2C1.O=C(O)C(F)(F)F`: the “Percent Effect” value was 19.14%.
Take `COC(=O)CC(c1ccccc1)c1oc(C)cc(=O)c1O` (configuration not stated): the “Percent Effect” value is reported as 9.59%.
With `CCc1ccccc1C(=O)N1C[C@@H](CN2CCOCC2)[C@@H](CO)C1`, the “Percent Effect” value was -4.214%.
Consider `Cc1ccc2c(c1)C(NCc1ccccn1)CC2` (configuration not stated), for which the “Percent Effect” value is recorded as 6.59%.
Regarding `Cc1ccc(CNC(=O)Cn2c(=O)c3cccnc3n2C)cc1F`, the “Percent Effect” value was 105.8%.
In the case of `COc1cnc(C2(O)CCN(C(=O)c3scnc3C)CC2)c(OC)n1`, the “Percent Effect” value was 77.74%.
As to `CNS(=O)(=O)c1ccc(C(=O)N2CCCC2c2ccccc2)o1` (configuration not stated), the “Percent Effect” value is recorded as -8.711%.
Regarding `CN(C)c1ncccc1C(=O)N1CCCN(c2cccnn2)CC1`, the “Percent Effect” value is listed as -6.134%.
As for `Cc1cc(C)n(CCNCc2cc(-c3ccccc3)c[nH]c2=O)n1`, the “Percent Effect” value was found to be 81.59%.
Turning to `CC[C@@H]1N(Cc2ccc(OC)cc2)CCC[C@]12CCC(=O)N2CCOC.O=C(O)C(F)(F)F`, the “Percent Effect” value stood at 91.26%.
In the case of `CC(C)Oc1ncccc1CNC(=O)N1CCC(C(N)=O)C1` (configuration not stated), the “Percent Effect” value was -8.219%.
Consider `Cn1cccc1C(=O)COc1ccc(S(N)(=O)=O)cc1`, for which the “Percent Effect” value came to 87.78%.
For `Cc1ccc(CN(CC(=O)N2CCOC(C)C2)C2CC2)cc1` (configuration not stated), the “Percent Effect” value was 133.3%.
For `CN(C)c1ncc(CNC(=O)Nc2ccccc2F)n1C`, the “Percent Effect” value is -5.654%.
Then `c1ccc2c(c1)CC(n1ccnc1-c1cc3n(n1)CCCNC3)CO2` (configuration not stated), with 3.87%; and `CCc1nc(CN2CCN(C(=O)c3cc(C)no3)CC2)cs1`, with 6.247%; and `O=C(c1cnccn1)N1C[C@@H]2[C@@H](C1)OCC(=O)N2CC1CCCC1`, with -6.759%.
As for `CCCc1nnc(NC2CCN(C3CCSCC3)CC2)o1`, the figure is -8.087%.
As for `CCc1noc(CN2CCCC2c2noc(C3CC3)n2)n1` (configuration not stated), the “Percent Effect” value is reported as 2.482%.
Consider `O=C(NCC1CCOC1)c1cc(-c2cccc(Cl)c2)[nH]n1` (configuration not stated), for which the “Percent Effect” value is listed as -2.907%.
As for `O=C(O)C1(Oc2ccccc2F)CCN(C/C=C/c2ccco2)CC1`, the figure is 10.04%; as for `CCC(C)(C)C(=O)N1C[C@@H]2C[C@@H](c3nnc(C)[nH]3)O[C@@H]2C1`, 92.76%.
For `Cc1cc(CN2CC[C@H]3OCC[C@@]3(C(=O)NCc3ccco3)C2)no1.O=C(O)C(F)(F)F`, the “Percent Effect” value came to -7.292%.
Take `CC(=O)N1[C@H](Cn2cncn2)C[C@@H]2CN(C(=O)NC3CC3)CC[C@@H]21`: the “Percent Effect” value is given as -0.06843%.
Consider `CCCc1nc(C(C)(C)NC(=O)c2ccnn2C)no1`, for which the “Percent Effect” value was 9.786%.
Then `O=C(C1CCOC1)N1CCN(CC(F)(F)F)c2ccccc21` (configuration not stated), with 125.3%; and `COc1ccc2c(c1)OCC(CNc1cc(N)nc(SC)n1)C2` (configuration not stated), with 101.5%.
Then `Fc1ccccc1CN1CCCN(c2ccc3cc[nH]c3n2)CC1`, with -2.258%; and `CC1CN(C)CCN1C(=O)c1cccn1Cc1cccs1` (configuration not stated), with -1.596%.
In the case of `CCc1cnc(CN2C(=O)CC3(CCSC3)C2=O)o1` (configuration not stated), the “Percent Effect” value is reported as -1.105%.
`Cc1nn(CC(C)C)c(N(C)C)c1CNCc1ccccc1CO`: the “Percent Effect” value came to 116.8%.
On to `CS(=O)(=O)c1ccc(-c2cc(O)cc(CCC3CCCCN3)c2)cc1` (configuration not stated), for which the “Percent Effect” value is -20.81%.
With `CCN1CCN(C[C@@H]2CN(c3ncc(Cl)cc3F)C[C@@H]2CO)CC1`, the “Percent Effect” value is reported as 3.895%.
As to `Cc1ccc(-n2ccnc2)c(C(=O)NCCOCC2CCCO2)c1` (configuration not stated), the “Percent Effect” value was 2.009%.
In the case of `CC(=O)Nc1ccc2nc(-c3nccn3C[C@@H]3CCCO3)ccc2c1`, the “Percent Effect” value was determined as -0.02427%.
As for `Cc1ccc(=O)n(CC2(O)CCN(Cc3cccs3)CC2)n1`, the figure is 102.3%.
In the case of `C1CCN(Cc2nnn3c2CN(CC2CC2)CCC3)C1`, the “Percent Effect” value is recorded as 3.513%.
As for `Cc1ccc(S(=O)(=O)NCCNc2cc(-n3cccc3)ncn2)c(C)c1`, the figure is 19.5%; as for `COc1ncccc1CN1CCC2(CC1)CC(OCC1CC1)CO2.O=C(O)C(F)(F)F` (configuration not stated), 103.5%; as for `Cc1ccc(CN2CCc3ncnc(-c4cccnc4)c3CC2)o1.O=C(O)C(F)(F)F.O=C(O)C(F)(F)F`, -3.02%.
For the compound `CN1CCCN(C(C(=O)O)c2ccc3c(c2)OCO3)CC1` (configuration not stated), the “Percent Effect” value was -6.004%.
For the compound `Cc1nc[nH]c1-c1nccn1CCN1CCCOC1=O`, the “Percent Effect” value was found to be 97.83%.
`Cc1nc(C)n(CC2CCCCN2CCCS(N)(=O)=O)n1` (configuration not stated): the “Percent Effect” value was found to be -48.39%.
Regarding `CS(=O)(=O)CCC(=O)N1CCC(c2cccc(F)c2)C1` (configuration not stated), the “Percent Effect” value was -0.1646%.
For the compound `CCOc1ccc(CN(C)C(=O)c2nc(N3CCCC3)ncc2Cl)cc1`, the “Percent Effect” value was 16.2%.
Then `COc1cccc(OC)c1CN1CC(O)CN(S(C)(=O)=O)CC1=O` (configuration not stated), with 127.9%; and `COCc1ccccc1C(=O)NCC(O)c1ccccc1F` (configuration not stated), with -8.064%; and `Cc1cc(C(=O)N2CCc3[nH]cnc3C2C(=O)O)c(-c2ccccc2)o1` (configuration not stated), with -20.72%.
Turning to `COc1ccccc1-n1cc(CN2CCN(C)[C@@H]3CS(=O)(=O)C[C@@H]32)cn1`, the “Percent Effect” value is listed as -2.085%.
Consider `Cc1ccc(N(C)[C@@H]2CC[C@@H]3CN(C(=O)Cc4cccs4)C[C@@H]32)nn1`, for which the “Percent Effect” value is 112.9%.
